# Rows were chosen to be rich in hits. Some 11% of all compounds tested hit in one or more screens of this group.
# PNC assembly inh: High Content Assay for Compounds that inhibit the Assembly of the Perinucleolar Compartment | hit rate 3.1% among 140,000 | activity change (PNC), negative = inhibition, % at 10 µM | PC3M PTB-GFP, PNC prevalence imaging, 16 h; stronger effect = lower value;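 active means readout at or below -70, meaning at least 70% loss of cells showing the perinucleolar compartment, a nuclear body marking cancer cells; inconclusive means readout between -30 and a set limit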;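 further: plate controls were DMSO wells for no effect and camptothecin positive control wells for full effect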
#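 Read-out is percentage of cells bearing a perinucleolar compartment, from automated 20x imaging of fixed, Hoechst-stained PC3M PTB-GFP cells. Cells were seeded 4 h, then exposed 16 h to compound (23 nl of library stock) in duplicate plates.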
# HPGD block: qHTS Assay for Inhibitors of HPGD (15-Hydroxyprostaglandin Dehydrogenase) | 15-hydroxyprostaglandin dehydrogenase [NAD(+)] (Homo sapiens), P15428 | purified HPGD, NADH fluorescence kinetic, PGE2 substrate | Potency, µM, inactives show at the top dose activity change, negative = inhibition, most hits filed as inhibitors | hit rate 4.3% among 150,000 | AID 894, 2007; active means well fitted inhibition curve with a large enough effect, not every such curve was filed as active; inconclusive means small, poorly fitted or top-dose-only effect, or another doubt; inactive means no such curve, though single readings can be large or run the other way; further: potency means the concentration at half of the fitted maximal effect
# Target sequence (P15428 whole entry, looked up): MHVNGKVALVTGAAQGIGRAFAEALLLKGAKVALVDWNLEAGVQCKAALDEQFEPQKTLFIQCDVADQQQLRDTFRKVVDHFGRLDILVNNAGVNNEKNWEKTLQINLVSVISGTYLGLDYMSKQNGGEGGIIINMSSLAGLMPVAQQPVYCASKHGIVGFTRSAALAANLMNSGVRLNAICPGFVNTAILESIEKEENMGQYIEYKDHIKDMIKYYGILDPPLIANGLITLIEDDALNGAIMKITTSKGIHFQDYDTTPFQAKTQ
#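 NADH formation kinetics: reaction with 30 uM PGE2 and 1 mM NAD+ (final), 20 nM enzyme, Tris-HCl pH 8 with Tween 20, after 15 min compound preincubation at room temperature. Fluorescence change, last versus first of five reads.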
# IMPase Li inh: qHTS Assay for Identifying the Cell-Membrane Permeable IMPase Inhibitors: Potentiation with Lithium; Potency, µM (series often up to 59.4 µM), without a hit: at the top dose activity, negative = IMPase inhibition, actives largely listed as inhibitors; CHO-M1 cells, IP1 TR-FRET (IP-One), carbachol + lithium; hit rate 0.35% among 210,000;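 further: IP1 builds up when IMPase is blocked and the TR-FRET signal falls; potency means the concentration at half of the fitted maximal effect; plate controls were basal vehicle for no effect and high inhibitor control for full effect; nearly all actives have a fitted effect of over 50% in size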
#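 CHO-M1, 2000 cells/well, 16–30 h culture; cpd + low Li+, 30 min 37C; lysis with d2-IP1/Eu-anti-IP1 Ab, 10 min RT; TR-FRET 665/620 ratio and 620 channel; AC50 via Hill.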
# NPSR antag: qHTS Assay for Antagonists of the Neuropeptide S Receptor: cAMP Signal Transduction | Q6W5P4 | CHO-NPSR cells, cAMP TR-FRET, antagonist mode | Potency, µM (titrated, usually from 38.3 µM), inactives show at the top dose activity change, negative = inhibition, hits mostly inhibitors | hit rate 1% among 220,000; further: potency means the concentration at half of the fitted maximal effect; nearly all actives have a fitted effect of over 50% in size
# ALDH1A1 block: qHTS Assay for Inhibitors of Aldehyde Dehydrogenase 1 (ALDH1A1). Purified ALDH1A1, NADH fluorescence, propionaldehyde substrate. Potency, µM (titrated, usually from 75.3 µM), without a hit: at the top dose activity, negative = inhibition, hits mostly inhibitors. hit rate 7.3% among 220,000; active means well fitted inhibition curve with a large enough effect, not every such curve was filed as active; inconclusive means small, poorly fitted or top-dose-only effect, or another doubt; inactive means no such curve, though single readings can be large or run the other way;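 further: potency means the concentration at half of the fitted maximal effect; plate controls were no enzyme wells and a reference inhibitor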
# IMPase cell inh: qHTS Assay for Identifying the Cell-Membrane Permeable IMPase Inhibitors | Inositol monophosphatase 1 (Rattus norvegicus), P97697 | CHO-M1 cells, IP1 accumulation, HTRF TR-FRET ratio | inhibition (IP1 accumulation), % at 46.1 µM | 120,000 tested, under 10 active; active means well fitted curve in the direction sought with a large enough effect in the signal ratio, not every such curve was filed as active; inconclusive means small, poorly fitted or top-dose-only effect, or a change in a side signal; inactive means no such curve, though single readings can be large or run the other way; the % refers to the signal ratio;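 further: cells stimulated with carbachol in lithium chloride buffer; plate controls were DMSO basal wells for no effect and reference inhibitor wells for full effect; higher means more IMPase inhibition seen as more IP1 and lower FRET ratio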
# Target sequence (P97697 whole entry, looked up): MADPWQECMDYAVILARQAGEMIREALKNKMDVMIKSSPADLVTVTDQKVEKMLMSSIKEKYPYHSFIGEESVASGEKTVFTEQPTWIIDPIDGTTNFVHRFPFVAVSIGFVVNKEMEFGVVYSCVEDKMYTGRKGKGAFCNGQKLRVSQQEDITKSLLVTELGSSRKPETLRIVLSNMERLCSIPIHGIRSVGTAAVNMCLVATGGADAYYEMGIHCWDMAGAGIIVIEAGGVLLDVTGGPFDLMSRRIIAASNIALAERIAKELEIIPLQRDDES
#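 Elevated IP1 in lysates lowers TR-FRET signal (665/620 ratio and 620 channel reported). Cells were CHO-M1, given carbachol (50 uM as added) plus 50mM LiCl, pH 7.4, 30 min, 37C; compounds titrated up to 46 uM; AC50 by Hill equation.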
# * hit, by the source's call; ? = inconclusive; nt = not tested or not shown; [ ] = dose if it differs, or a comment. Unless noted, the call rests on the fitted dose curve; in most records, active means well fitted curve in the direction sought with a large enough effect; inconclusive means small, poorly fitted or top-dose-only effect, or another doubt; inactive means no such curve, though single readings can be large; an effect the other way counts as inactive or inconclusive. Unless noted, on the % scale 0 is the no-effect control and ±100 the full control effect.
SMILES,PNC assembly inh,HPGD block,IMPase Li inh,NPSR antag,ALDH1A1 block,IMPase cell inh
CC(C)CCC(O)(CCC(C)C)C(=O)NNc1ccccc1,54.3,-5.4%,3.9%,-8.4%,-0.4%,nt
O=C(c1ccc(Cl)cc1)N1C2C=CC(C2)C1(C(F)(F)F)C(F)(F)F (centres undefined),14.3,-8.4%,18.4%,-3.3%,9.8%,nt
CCCCN1CCCCC1C(=O)Nc1c(C)cc(C)cc1C (centres undefined),24.8,-6.5%,17.4%[38.3 µM],-7.6%[46.1 µM],-5.9%,5.5
Cc1ccc(CNC(=O)c2ccc(CNc3c(N4CCCC4)c(=O)c3=O)cc2)cc1,5.5,14.1µM*,2.9%[38.3 µM],-5.6%[46.1 µM],?,0.4
CCNCc1ccccc1OCc1ccccc1,nt,nt,19.8%,4.9%,3.2%,nt
Cc1cc(C)cc(NC(=S)Nc2ccc(Cl)c(Cl)c2)c1,nt,nt,17.2%,-45.1%,?,nt
O=C(CCS(=O)(=O)c1cccc2nonc12)N1CCCc2ccccc21,2.7,-14.9%,24.9%[38.3 µM],9.4%[46.1 µM],11.2µM*,6.0
O=C(NC1CCCCC1)C(c1cc2c(cc1[N+](=O)[O-])OCO2)N1CCCCC1 (centres undefined),36.5,?,16.6%,-9.9%,28.2µM*,nt
O=C(CSC(=S)N1CCCCC1)c1ccccc1,nt,nt,13.3%,2.0%,31.6µM*,nt
Cc1c(NC(=O)c2ccc3c(c2)C(=O)N(CC2CCCO2)C3=O)cccc1C(=O)O (centres undefined),-81.3*,-4.5%,14.7%[38.3 µM],2.3%[46.1 µM],?,0.5
COc1cccc(CN2CCN(C(=O)c3ccc(-c4ccccc4)cc3)CC2)c1,-4.4,-15.0%,6.0%,-15.9%,?,nt
Cc1ccc(C2NC(=O)NC(O)(C(F)(F)F)C2C(=O)c2cccs2)o1 (centres undefined),-27.4,-6.6%,6.5%,1.3%[46.1 µM],?,-5.6
N#CC(Nc1ccccc1)c1ccccc1OCc1ccccc1 (centres undefined),-6.3,-15.5%,31.6%[38.3 µM],-11.8%[46.1 µM],17.8µM*,-1.6
Cc1ccc(S(=O)(=O)/N=C(\c2ccc(F)cc2)n2c(C)nc3ccccc32)cc1,-17.6,-3.9%,-15.1%[38.3 µM],4.2%[46.1 µM],15.4%,-0.6
CCn1c(=O)cc(OCC(=O)N2CCN(C(=O)c3ccco3)CC2)c2ccccc21,8.8,-12.2%,27.5%[38.3 µM],5.2%[46.1 µM],17.8µM*,4.8
Cc1ccc(N2C(=O)CC(N(O)C3CC(=O)N(c4ccc(C)cc4)C3=O)C2=O)cc1 (centres undefined),-0.5,31.6µM*,-7.6%[38.3 µM],-23.8%[46.1 µM],2.82µM*,-1.2
CC(NC(=O)c1ccccc1NC(=O)c1ccccc1)C(=O)N1CCOCC1 (centres undefined),-96.6*,0.2%,-4.8%,13.8%,-12.8%,nt
O=C(Nc1ccc(Cl)cc1)N1CCC(CO)(Cc2ccccc2)CC1,nt,nt,8.5%,29.8%,12.6µM*,nt
CC1CCN(c2ccc(C=O)o2)CC1,nt,nt,-0.9%,13.1%,14.1µM*,nt
[O-]/C(=C(\C(=S)Nc1ccccc1F)[n+]1ccccc1)c1ccc(-c2ccccc2)cc1,nt,nt,-1.0%,-11.4%,17.8µM*,nt
Cc1ccc(/C=C/C(=O)N2CCN(S(=O)(=O)c3c(C)c(C)cc(C)c3C)CC2)o1,13.9,25.1µM*,8.6%,-21.9%[46.1 µM],14.1µM*,11.9
COc1ccc(N(CC(=O)NCc2ccc3c(c2)OCO3)S(=O)(=O)c2c(C)nn(C)c2C)cc1,2.5,-8.6%,6.3%[38.3 µM],-9.2%[46.1 µM],-3.0%,2.1
Cc1ccc(C(C)C)c(OCC(=O)N/N=C/C2CCCCC2)c1,nt,nt,3.7%,-52.6%,?,nt
Cc1ccc(C(=O)Nc2ccccc2C(N)=O)o1,43.9,-3.9%,-7.8%[38.3 µM],-30.1%[46.1 µM],3.3%,0.7
Cc1ccc(NC(=S)NNC(=O)c2ccccc2OC(F)F)cc1,?,-8.8%,3.3%[38.3 µM],-6.5%[46.1 µM],?,-11.9
SMILES,PNC assembly inh,HPGD block,IMPase Li inh,NPSR antag,ALDH1A1 block,IMPase cell inh
CC1(C)CNC(=O)c2sc(NC(=O)c3ccccc3Cl)nc2C1,nt,nt,-6.5%,27.6%,12.6µM*,nt
Cc1ccccc1Nc1c(-c2c(F)cccc2Cl)nc2ccc(Br)cn12,nt,nt,nt,nt,nt,8.4
O=C(/C=C\c1ccccc1OC(=O)c1ccccc1F)c1cc2ccccc2o1,?,28.2µM*,8.8%,-11.6%,29.9%,9.1
COc1ccc(CC(=O)Nn2c(-c3ccccc3)nc3ccccc3c2=O)cc1,?,-1.3%,-1.8%,14.0%,1µM*,nt
COCC(=O)N1CCc2nc(COc3ccccc3)c3c(c2C1)CO[C@@H](C)C3,nt,-9.9%,1.4%,nt,-1.4%[13.5 µM],nt
Cn1c(CS(=O)Cc2c(Cl)cccc2Cl)nnc1SCc1c(Cl)cccc1Cl (centres undefined),9.2,-10.0%,12.3%[38.3 µM],-8.3%[46.1 µM],?,-2.7[1.84 µM]
Cn1c(=O)c2c(nc(CN3CCN(C(c4ccccc4)c4ccccc4)CC3)n2CC(N)=O)n(C)c1=O,41.3,-10.0%,15.8%[38.3 µM],0.3%[46.1 µM],6.1%,1.5
CSc1nccc(Oc2ccc(C#N)cc2)n1,-10.5,-9.2%,5.9%,7.1%,7.4%,nt
O=C1c2ccccc2C(=O)N1Cc1nn2c(-c3ccc(Cl)cc3)nnc2s1,?,-8.2%,11.2µM*,-20.9%[46.1 µM],14.1µM*,?
Cc1ccc(C)c(N2CCN(C(=O)c3cc(S(=O)(=O)N4CCOCC4)ccc3F)CC2)c1,32.0,-15.3%,7.6%,-10.3%,-13.4%,nt
CCNS(=O)(=O)c1ccc(CCC(=O)NC2CCCC2)cc1,-25.1,-10.8%,-1.4%,6.0%,7.2%,nt
O=C(NCCc1ccc(Cl)cc1)C1CCN(S(=O)(=O)c2cccc3nonc23)CC1,-26.9,-13.4%,-12.4%[38.3 µM],-23.8%[46.1 µM],-14.9%,2.6
COc1ccc(/C(O)=C2\C(=O)C(=O)N(CCN(C)C)C2c2cc(OC)c(OC)c(OC)c2)c(C)c1 (centres undefined),30.8,-21.5%,-7.0%[38.3 µM],6.2%[46.1 µM],28.2µM*,0.5
O=C1NC(c2ccccc2)C(C(=O)c2cccs2)=C1O (centres undefined),-107.1*,-3.3%,-17.4%[38.3 µM],14.4%[46.1 µM],-11.2%,?
Oc1ccc(/C=N/N2CCN(C3c4ccccc4-c4ccccc43)CC2)cc1O,nt,nt,nt,10µM*,nt,nt
CC1C/C(=C/c2ccncc2)C(=O)/C(=C/c2ccncc2)C1 (centres undefined),nt,nt,-3.7%,-58.8%,-1.7%,nt
CCOP(=O)(c1ccc(N(C)C)cc1)C(O)c1ccncc1 (centres undefined),nt,nt,nt,32.9%,nt,nt
CC(C)(C)C(=O)NC(=S)Nc1ccccc1C(=O)Nc1ccccc1,45.1,-3.4%,-27.6%[38.3 µM],-3.0%[46.1 µM],25.1µM*,-8.1
Cc1ccc(NC(NC(=O)Cc2ccccc2)C(Cl)(Cl)Cl)cc1 (centres undefined),-110.8*,-16.9%,18.0%,-29.0%[46.1 µM],-7.7%,-2.4

# Source: PubChem BioAssay
